# In PubChem BioAssay (Tox21):
# Values without a mark were called inactive. Records with an inconclusive call do not appear. Where a call stands in place of a potency, no number is given. Calls of active or inactive are those of the source. Unless noted, calls follow the shape of the dose curve; as a rule, active = well fitted curve in the direction sought with a large enough effect in the repeat runs; inconclusive = weak or mixed curves; inactive = no such curve, though single readings can be large; an effect the other way counts as inactive or inconclusive.
# Experiments:
# [1] = target: Thyrotropin receptor (Homo sapiens) (UniProt P16473); test: qHTS assay to identify small molecule antagonists of the thyroid stimulating hormone receptor (TSHR) signaling pathway (AID 1259385; calls by dose curve; also: nearly all actives have a fitted effect of over 20% in size)
# Thyrotropin receptor (Homo sapiens), sequence (P16473 whole entry, looked up): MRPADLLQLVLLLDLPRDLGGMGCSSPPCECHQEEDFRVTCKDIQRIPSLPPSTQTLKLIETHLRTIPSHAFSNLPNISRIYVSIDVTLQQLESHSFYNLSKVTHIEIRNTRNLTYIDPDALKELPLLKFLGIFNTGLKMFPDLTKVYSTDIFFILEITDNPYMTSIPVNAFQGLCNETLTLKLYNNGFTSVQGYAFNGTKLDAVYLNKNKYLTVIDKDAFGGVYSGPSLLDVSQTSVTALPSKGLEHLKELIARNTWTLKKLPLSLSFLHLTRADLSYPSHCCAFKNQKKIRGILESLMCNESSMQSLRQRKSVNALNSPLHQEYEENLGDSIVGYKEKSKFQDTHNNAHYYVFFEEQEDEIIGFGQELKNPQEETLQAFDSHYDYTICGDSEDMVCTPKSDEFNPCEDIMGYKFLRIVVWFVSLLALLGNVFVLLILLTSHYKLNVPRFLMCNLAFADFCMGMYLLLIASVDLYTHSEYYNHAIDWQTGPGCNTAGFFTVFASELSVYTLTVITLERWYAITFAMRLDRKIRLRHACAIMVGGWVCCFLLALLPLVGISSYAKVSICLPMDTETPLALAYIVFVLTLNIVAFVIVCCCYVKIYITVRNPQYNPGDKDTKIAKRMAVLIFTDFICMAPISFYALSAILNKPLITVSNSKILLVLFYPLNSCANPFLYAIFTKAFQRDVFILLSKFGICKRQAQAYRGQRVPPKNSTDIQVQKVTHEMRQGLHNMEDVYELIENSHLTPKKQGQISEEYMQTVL
# Summary of the method: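 Antagonist mode: compound-treated TSHR-expressing HEK293 cells were stimulated with 1.5 ng/mL TSH (final) in presence of Ro20-1724 for 30 min at RT. HTRF cAMP detection after 1 h; each compound tested at 15 concentrations, triplicate.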
# [2] = qHTS assay to identify small molecule agonists of the estrogen receptor alpha (ER-alpha) signaling pathway in the presence of an antagonist - cell viability counter screen (AID 1259386);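 also: series mostly up to about 92 µM; cells exposed to compounds for 22 h at 37 °C before the viability read; nearly all actives have a fitted effect of over 30% in size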
# Summary of the method: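 Viability counter screen using VM7Luc4E2 (full-length ER-alpha, four ERE-luciferase). The cells were treated with compounds alongside ICI-182,780 10.0nM for 22hr, and live-cell protease fluorescence was quantified with CellTiter-Fluor.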
# [3] = target: Progesterone receptor (Homo sapiens) (UniProt P06401); test: qHTS assay to identify small molecule agonists of the progesterone receptor (PR) signaling pathway (AID 1346784; calls by dose curve; also: nearly all actives have a fitted effect of over 30% in size)
# Progesterone receptor (Homo sapiens), sequence (P06401 whole entry, looked up): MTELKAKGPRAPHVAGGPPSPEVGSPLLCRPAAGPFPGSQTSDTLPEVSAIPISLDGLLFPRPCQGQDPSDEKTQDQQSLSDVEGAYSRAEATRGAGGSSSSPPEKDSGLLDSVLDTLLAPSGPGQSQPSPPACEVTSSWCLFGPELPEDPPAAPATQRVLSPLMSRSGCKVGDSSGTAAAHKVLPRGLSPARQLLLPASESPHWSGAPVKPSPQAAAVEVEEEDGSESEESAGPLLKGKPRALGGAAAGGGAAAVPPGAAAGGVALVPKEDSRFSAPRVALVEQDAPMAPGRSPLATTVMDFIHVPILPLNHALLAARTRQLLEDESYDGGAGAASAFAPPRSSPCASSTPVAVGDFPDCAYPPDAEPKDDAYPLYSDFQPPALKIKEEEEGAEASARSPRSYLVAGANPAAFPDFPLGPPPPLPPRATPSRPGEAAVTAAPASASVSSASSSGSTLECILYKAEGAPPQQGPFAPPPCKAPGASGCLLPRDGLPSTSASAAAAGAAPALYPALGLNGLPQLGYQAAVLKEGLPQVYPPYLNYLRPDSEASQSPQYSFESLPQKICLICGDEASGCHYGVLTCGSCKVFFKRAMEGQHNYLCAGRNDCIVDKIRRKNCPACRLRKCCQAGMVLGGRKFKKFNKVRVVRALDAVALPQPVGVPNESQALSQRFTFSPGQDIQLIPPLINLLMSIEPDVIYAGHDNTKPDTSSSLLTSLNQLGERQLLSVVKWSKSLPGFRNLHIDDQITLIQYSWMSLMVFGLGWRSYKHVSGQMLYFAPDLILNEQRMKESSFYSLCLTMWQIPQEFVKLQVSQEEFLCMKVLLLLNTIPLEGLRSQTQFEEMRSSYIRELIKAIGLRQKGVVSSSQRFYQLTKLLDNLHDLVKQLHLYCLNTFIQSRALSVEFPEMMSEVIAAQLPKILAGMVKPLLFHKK
# Summary of the method: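 The screen uses PR-UAS-bla HEK 293T cells in charcoal-stripped serum (2%). Compounds are applied for 16 hr at 37C after a 6 hr pre-incubation, and reporter activity is detected with a FRET beta-lactamase substrate after 2 hr at room temperature.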
# [4] = qHTS assay to identify small molecule agonists of the progesterone receptor (PR) signaling pathway - cell viability counter screen (AID 1346799; calls by dose curve; also: nearly all actives have a fitted effect of over 45% in size; also: potency is read from the fitted curve at half-maximal effect)
# Summary of the method: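 Viability was scored by ATP luminescence (CellTiter-Glo, 30 min, room temperature) in the same wells used for the reporter readout, after 16 hr compound exposure of PR-UAS-bla HEK293T cells.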
# [5] = qHTS assay to identify small molecule antagonists of the TGF-beta/Smad signaling pathway - cell viability counter screen (AID 1346824); also: nearly all actives have a fitted effect of over 50% in size
# Summary of the method: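 Cytotoxicity counter-screen run in the same wells as the beta-lactamase Smad reporter read: CellTiter-Glo luminescence after 30 min at room temperature. HEK 293T SBE-bla cells had 5 hr compound exposure at 37 C with TGF-beta1 (0.25 ng/mL stock).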
# [6] = qHTS assay to identify small molecule agonists of the TGF-beta/Smad signaling pathway (AID 1346859; active = well fitted activation curve with a large enough effect in the signal ratio in the repeat runs, not every such curve was filed as active; the % refers to the signal ratio; also: series mostly up to about 77 µM)
# Summary of the method: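 Dual-wavelength fluorescence (460/530 nm emission) quantified beta-lactamase expression under the Smad binding element in HEK 293T cells following 5 hr compound treatment at 37 C.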
# [7] = target: Thyrotropin-releasing hormone receptor (Homo sapiens) (UniProt P34981); test: qHTS assay to identify small molecule antagonists of the thyrotropin-releasing hormone receptor (TRHR) signaling pathway (AID 1346877; active = well fitted inhibition curve with a large enough effect in the repeat runs, not every such curve was filed as active; also: series mostly up to about 51 µM)
# Thyrotropin-releasing hormone receptor (Homo sapiens), sequence (P34981 whole entry, looked up): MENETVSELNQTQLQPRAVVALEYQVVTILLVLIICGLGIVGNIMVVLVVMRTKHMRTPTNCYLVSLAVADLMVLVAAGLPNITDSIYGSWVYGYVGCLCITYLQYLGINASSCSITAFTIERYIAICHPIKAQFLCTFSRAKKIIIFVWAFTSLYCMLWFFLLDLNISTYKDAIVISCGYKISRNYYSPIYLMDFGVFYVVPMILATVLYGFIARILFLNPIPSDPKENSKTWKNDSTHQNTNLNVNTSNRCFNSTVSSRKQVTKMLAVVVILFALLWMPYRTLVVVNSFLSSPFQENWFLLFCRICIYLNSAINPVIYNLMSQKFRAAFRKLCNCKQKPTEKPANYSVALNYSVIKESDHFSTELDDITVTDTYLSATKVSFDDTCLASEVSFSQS
# Summary of the method: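 Following an 18 h incubation at 37 °C and a 2 h calcium dye load, TRHR-HEK293 cells were exposed to compound (5 min, room temperature) and challenged with TRH, 1 nM final.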
# [8] = target: Thyrotropin-releasing hormone receptor (Homo sapiens) (UniProt P34981); test: qHTS assay to identify small molecule agonists of the thyrotropin-releasing hormone receptor (TRHR) signaling pathway (AID 1346891; calls by dose curve;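 also: HEK293 cells expressing TRHR with calcium dye readout; series mostly up to about 58 µM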)
# Summary of the method: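 Kinetic fluorescence (3 min, 1 s intervals) reported intracellular calcium after compound transfer onto TRHR-Hek293 cells pre-loaded with dye for 2 h at 37 °C.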
# [9] = Caspase-3/7 induction in HepG2 cells by small molecules, qHTS assay (AID 1346978); also: nearly all actives have a fitted effect of over 15% in size
# Summary of the method: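 Caspase-3/7 induction was measured by Caspase-Glo 3/7 luminescence (30 min, room temperature) after a 17 hr compound exposure of wild-type HepG2 cells seeded at 2,000 per well and pre-incubated 5 hr.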
# [10] = Caspase-3/7 induction in CHO-K1 cells by small molecules, qHTS cell viability counter screen (AID 1346979); also: nearly all actives have a fitted effect of over 35% in size; also: potency is read from the fitted curve at half-maximal effect
# Summary of the method: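 Seeding: 1,500 CHO-K1 cells/well. Rest: 5hr, 37C. Treatment: compounds in DMSO, 16hr. Read: CellTiter-Fluor, 1hr, fluorescence.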
# [11] = Caspase-3/7 induction in CHO-K1 cells by small molecules, qHTS assay (AID 1346980); also: nearly all actives have a fitted effect of over 15% in size
# Summary of the method: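 Luminescent Caspase-Glo 3/7 read (30min, room temperature) quantified apoptosis induction. Cells were wild-type CHO-K1, treated with compound for 17hr at 37 C and 5% CO2.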
# [12] = Caspase-3/7 induction in HepG2 cells by small molecules, qHTS cell viability counter screen (AID 1346981); also: nearly all actives have a fitted effect of over 30% in size; also: potency is read from the fitted curve at half-maximal effect
# Summary of the method: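 Viability determined by CellTiter-Fluor fluorescence in HepG2 wells also used for the luminescent Caspase-Glo 3/7 read. Compounds were present for 16 hr at 37 C, 5% CO2 before reagent addition.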
# [13] = target: Nuclear receptor subfamily 1 group I member 2 (Homo sapiens) (UniProt O75469); test: Human pregnane X receptor (PXR) small molecule agonists, qHTS assay (AID 1346982); also: nearly all actives have a fitted effect of over 35% in size
# Nuclear receptor subfamily 1 group I member 2 (Homo sapiens), sequence (O75469 whole entry, looked up): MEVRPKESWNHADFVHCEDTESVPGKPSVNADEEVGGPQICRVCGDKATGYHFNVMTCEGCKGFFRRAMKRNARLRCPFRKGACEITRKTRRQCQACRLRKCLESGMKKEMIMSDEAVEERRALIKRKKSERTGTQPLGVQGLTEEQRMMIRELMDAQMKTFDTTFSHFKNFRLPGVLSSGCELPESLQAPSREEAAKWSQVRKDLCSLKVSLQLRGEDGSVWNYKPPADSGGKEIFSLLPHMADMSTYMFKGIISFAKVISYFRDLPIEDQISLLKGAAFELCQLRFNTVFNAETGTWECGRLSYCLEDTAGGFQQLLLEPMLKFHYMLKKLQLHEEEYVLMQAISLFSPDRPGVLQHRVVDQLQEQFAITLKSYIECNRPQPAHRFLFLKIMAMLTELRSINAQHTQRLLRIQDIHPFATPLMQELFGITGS
# Summary of the method: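 Compound-induced hPXR transactivation of a CYP3A4 luciferase reporter was scored in HepG2 PXR-Luc cells over 24 hr at 37 C, 5% CO2, by luminescence.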
# [14] = target: Cytochrome P450 2D6 (Homo sapiens) (UniProt P10635); test: Cytochrome P450 Family 2 Subfamily D Member 6 (CYP2D6) small molecule antagonists: luciferase reporter qHTS assay (AID 1671196); also: nearly all actives have a fitted effect of over 50% in size; also: potency is read from the fitted curve at half-maximal effect
# Cytochrome P450 2D6 (Homo sapiens), sequence (P10635 whole entry, looked up): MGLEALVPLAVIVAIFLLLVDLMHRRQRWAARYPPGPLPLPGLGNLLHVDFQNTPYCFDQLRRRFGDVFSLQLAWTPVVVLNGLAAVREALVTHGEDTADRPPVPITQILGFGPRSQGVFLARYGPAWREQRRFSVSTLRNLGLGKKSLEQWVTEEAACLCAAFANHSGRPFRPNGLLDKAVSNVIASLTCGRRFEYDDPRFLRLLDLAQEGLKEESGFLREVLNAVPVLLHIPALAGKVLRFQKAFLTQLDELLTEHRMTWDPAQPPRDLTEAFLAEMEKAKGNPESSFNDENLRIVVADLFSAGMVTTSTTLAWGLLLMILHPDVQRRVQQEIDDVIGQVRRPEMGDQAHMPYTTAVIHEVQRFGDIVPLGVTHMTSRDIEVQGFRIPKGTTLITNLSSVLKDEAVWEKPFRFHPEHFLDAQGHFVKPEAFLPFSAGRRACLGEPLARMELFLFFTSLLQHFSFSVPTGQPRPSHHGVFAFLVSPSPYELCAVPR
# Summary of the method: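 Each well received CYP2D6 with its proluciferin substrate and chemical, sat 10 min, then got NADPH regeneration solution for 1 h at room temperature. Luminescence in RLU served as the activity measure.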
# [15] = target: Progesterone receptor (Homo sapiens) (UniProt P06401); test: qHTS assay to identify small molecule antagonists of the progesterone receptor (PR) signaling pathway (AID 1346795; active = well fitted inhibition curve with a large enough effect in the signal ratio in the repeat runs, not every such curve was filed as active; the % refers to the signal ratio)
# Summary of the method: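 After 6 hr plating at 37C in 2% stripped-serum medium, PR-UAS-bla HEK293T cells got compounds, then 1 nM R5020. Sixteen hours later, LiveBLAzer substrate was applied for 2 hr at room temperature and fluorescence was recorded.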
# [16] = qHTS assay to identify small molecule antagonists of the progesterone receptor (PR) signaling pathway - cell viability counter screen (AID 1346798); also: series mostly up to about 92 µM; nearly all actives have a fitted effect of over 50% in size
# Summary of the method: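 Viability was determined by ATP-based luminescence (CellTiter-Glo) in PR-UAS-bla HEK293T cells cultured in 2% charcoal-stripped serum and incubated 16 hr with compounds under R5020 stimulation.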
# [17] = qHTS assay to identify small molecule agonists of the TGF-beta/Smad signaling pathway - cell viability counter screen (AID 1346829); also: top concentration of the series differs between compounds; nearly all actives have a fitted effect of over 45% in size
# Summary of the method: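 Compound-treated SBE-bla HEK 293T cells (5 hr, 37 C) were assessed for viability with CellTiter-Glo in parallel with the reporter read.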
# [18] = Human pregnane X receptor (PXR) small molecule agonists, qHTS cell viability counter screen (AID 1346977); also: nearly all actives have a fitted effect of over 50% in size
# Summary of the method: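 HepG2 cells stably carrying the PXR-Luc reporter are cultured with 5% charcoal-stripped FBS and treated with compounds for 24hr. CellTiter-Fluor is added at 23hr and fluorescence is read after 1hr.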
SMILES,Potency [1],Potency [2],Potency [3],Potency [4],outcome [5],outcome [6],outcome [7],outcome [8],Potency [9],Potency [10],Potency [11],Potency [12],Potency [13],Potency [14],Potency [15],Potency [16],outcome [17],Potency [18]
Cc1cc(C)n(CO)n1,inactive,inactive,inactive,inactive,inactive,inactive,inactive,inactive,inactive,inactive,inactive,inactive,inactive,inactive,–,–,–,–
CCC(C)CCCC(C)(C)O (configuration not stated),inactive,–,inactive,inactive,inactive,inactive,inactive,inactive,inactive,inactive,inactive,inactive,inactive,inactive,inactive,inactive,inactive,inactive
O=C(O)c1c2ccccc2cc2ccccc12,inactive,inactive,inactive,inactive,inactive,inactive,inactive,inactive,inactive,inactive,inactive,inactive,–,inactive,–,–,inactive,inactive
Cc1c(N=C=O)cccc1N=C=O,inactive,–,inactive,inactive,inactive,inactive,inactive,inactive,inactive,inactive,inactive,inactive,inactive,inactive,inactive,inactive,inactive,inactive
O=C1c2ccccc2C(=O)C1c1ccc2ccccc2n1,inactive,–,inactive,inactive,inactive,inactive,inactive,inactive,inactive,9.59 µM (active),inactive,6.05 µM (active),–,inactive,inactive,inactive,inactive,–
O=C(O)c1cccc(C(=O)O)c1C(=O)O,inactive,inactive,–,34.7 µM (active),inactive,inactive,inactive,inactive,inactive,inactive,inactive,inactive,inactive,40.3 µM (active),inactive,inactive,inactive,inactive
COC(=O)C(C)(C)C,inactive,inactive,–,–,inactive,inactive,inactive,inactive,inactive,inactive,inactive,inactive,inactive,–,inactive,–,inactive,inactive
O=Cc1ccc(Cl)c([N+](=O)[O-])c1,inactive,inactive,–,inactive,inactive,inactive,inactive,inactive,–,68.6 µM (active),inactive,–,inactive,35.6 µM (active),–,–,inactive,inactive
